Only a selection was taken, and hits are over-represented in it overall.
HT1080NT lethal – kills 2HG-producing HT-1080-NT fibrosarcoma cells. HT-1080-NT fibrosarcoma viability, CellTiter-Glo ATP luminescence, 48 h. Potency, µM (titrated, usually from 46.1 µM), for the others: at the top dose activity, negative = less viability, actives largely listed as cytotoxic. hit rate 1.6% among 360,000. AID 686970;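 further: NT is the 2HG producing partner of a matched IDH1 knockdown line; potency means the concentration at half of the fitted maximal effect; 0% = DMSO-treated cells and -100% = media-only wells without cells; nearly all actives have a fitted effect of over 55% in size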
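Read-out is CellTiter-Glo luminescence after 10 minutes at room temperature, following 48 hours' compound treatment of HT-1080-NT cells (750 cells/well, RPMI, 5% FBS, 37 degrees C).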
TDP1 cell CPT – growth inhibition of DT40 Tdp1-/-;hTDP1 cells with camptothecin (screen for TDP1 inhibitors) | hit rate 12% among 420,000 | chicken DT40 Tdp1-/-;hTDP1 cells + 20 nM CPT, ATP luminescence, 48 h | AID 686979 | Potency, µM (top dose mostly 46.2 µM), for inactives: top-dose activity change, negative = growth inhibition, hits mostly inhibitors; further: potency means the concentration at half of the fitted maximal effect; nearly all actives have a fitted effect of over 55% in size
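Chicken DT40 Tdp1-/- cells complemented with human TDP1, 400 cells/well, exposed to compounds plus 20 nM camptothecin for at least 48 h at 37 C; viability read as ATP content by CellTiter-Glo luminescence.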
IL-1B inflam inh – inflammasome signaling inhibition, IL-1 beta readout; THP-1 LPS/ATP IL-1B secretion, AlphaLISA, 16 h; stronger effect = lower value; activity change, % at 57.5 µM; hit rate 4.7% among 360,000; AID 743279; in the data active means activity change below about -50%; inconclusive means mostly about -30% to -49%
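THP-1 cells pretreated 1 hr with compounds (up to 57.5 uM final), then stimulated with LPS (250 ng/mL final) plus ATP (1.25 mM final); secreted IL-1B measured by AlphaLISA after 16 hr, decreased signal indicating inhibition.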
HT1080 IDH1KD tx – toxicity to HT-1080 IDH1 knockdown cells (counter line); HT-1080 IDH1 knockdown viability, ATP luminescence, 48 h; Potency, µM (doses to about 46.1 µM), for the others: at the top dose activity, negative = toxicity, usual class: cytotoxic; hit rate 2% among 360,000;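 further: potency means the concentration at half of the fitted maximal effect; 0% = DMSO wells and -100% = cell-free medium wells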
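In this qHTS, HT-1080 cells depleted of IDH1 are exposed for 48 h at 37 °C to compound titrations. Toxicity is scored from CellTiter-Glo luminescence, with DMSO as full viability and medium alone as none.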
DT40 TDP1 no CPT – qHTS for Inhibitors of human tyrosyl-DNA phosphodiesterase 1 (TDP1): qHTS in cells in absence of CPT | DT40 Tdp1-/- hTDP1 cells, no CPT, ATP luminescence, 48 h | Potency, µM (highest dose often 46.2 µM), inactives show at the highest dose activity change, negative = growth inhibition, hits mostly inhibitors | hit rate 15% among 420,000; further: potency means the concentration at half of the fitted maximal effect; nearly all actives have a fitted effect of over 55% in size
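Growth of hTDP1-complemented DT40 Tdp1-knockout cells is measured by ATP luminescence after at least 48 hr compound exposure at 37 °C, with DMSO substituting for the 20 nM CPT used in the parallel screen.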
ALOX12 inh – inhibitors of human 12S-lipoxygenase ALOX12; AID 1671190; P18054; hit rate 1.1% among 580,000; Potency, µM (highest dose often 108 µM), without a hit: at the highest dose activity change, negative = inhibition, actives largely listed as inhibitors; purified 12hLO, xylenol orange hydroperoxide absorbance; further: potency means the concentration at half of the fitted maximal effect
Target sequence (P18054 whole entry, looked up): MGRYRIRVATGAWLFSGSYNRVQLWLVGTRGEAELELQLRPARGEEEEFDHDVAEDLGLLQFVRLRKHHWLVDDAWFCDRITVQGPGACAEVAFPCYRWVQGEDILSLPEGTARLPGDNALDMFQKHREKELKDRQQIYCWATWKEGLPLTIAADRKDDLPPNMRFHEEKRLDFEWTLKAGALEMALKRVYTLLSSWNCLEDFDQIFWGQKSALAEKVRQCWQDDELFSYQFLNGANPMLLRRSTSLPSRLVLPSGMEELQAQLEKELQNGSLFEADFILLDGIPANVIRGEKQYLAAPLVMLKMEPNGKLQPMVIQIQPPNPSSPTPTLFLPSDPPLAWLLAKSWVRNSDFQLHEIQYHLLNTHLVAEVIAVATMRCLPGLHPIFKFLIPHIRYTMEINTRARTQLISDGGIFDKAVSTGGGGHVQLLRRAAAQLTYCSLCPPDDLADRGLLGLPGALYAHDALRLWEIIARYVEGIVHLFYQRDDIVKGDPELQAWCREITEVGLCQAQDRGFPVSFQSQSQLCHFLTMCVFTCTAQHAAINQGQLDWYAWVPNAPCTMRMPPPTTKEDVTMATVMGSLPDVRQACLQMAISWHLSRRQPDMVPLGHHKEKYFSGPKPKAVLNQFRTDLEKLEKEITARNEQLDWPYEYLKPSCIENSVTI
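Purified human 12hLO at 150 nM in 25 mM Hepes, 0.01% Triton X-100, pH 7.0, preincubated 15 min at room temperature with compound. Reaction started with 40 uM arachidonic acid, 30 min at room temperature. Hydroperoxide measured by Fe-xylenol orange, 573/405 nm absorbance ratio.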
Active calls of the source: *; [ ] = remark or other dose. Unless noted, the call rests on the fitted dose curve; in most records, active means well fitted curve in the direction sought with a large enough effect; inconclusive means small, poorly fitted or top-dose-only effect, or another doubt; inactive means no such curve, though single readings can be large; an effect the other way counts as inactive or inconclusive. Unless noted, on the % scale 0 is the no-effect control and ±100 the full control effect.

How did O=C(COc1ccc(Cl)cc1)N1CCN(C/C=C/c2ccccc2)CC1 do in these assays?
HT1080NT lethal: 7%; TDP1 cell CPT: inconclusive; IL-1B inflam inh: -75*; HT1080 IDH1KD tx: -3%; DT40 TDP1 no CPT: inconclusive; ALOX12 inh: -10%

What do the screens show for `COc1ccccc1OCCNc1ccc([N+](=O)[O-])c2cccnc12`?
ALOX12 inh: 2%

Results for COc1ccc(CCNc2nc3ccc(Cl)cc3n3cnnc23)cc1OC ?
TDP1 cell CPT: 18µM*; DT40 TDP1 no CPT: 16µM*; ALOX12 inh: -12%

Results for c1ccc(C2=NOC3(CCCN(CC4CCCC4)C3)C2)nc1 (configuration not stated) ?
ALOX12 inh: 9%[12.5 µM]

How did COC(=O)C1=C(c2ccc(F)cc2F)C[C@@H]2CC[C@H]1N2C(=O)N1CCCC1 do in these assays?
HT1080NT lethal: 13%; TDP1 cell CPT: inconclusive; IL-1B inflam inh: 21; HT1080 IDH1KD tx: 2%; DT40 TDP1 no CPT: 8.2µM*; ALOX12 inh: -3%

Results for Cc1ccc(NP(=O)(Nc2ccc(C)cc2)Oc2ccccc2)cc1 ?
HT1080NT lethal: -15%; TDP1 cell CPT: 5%; IL-1B inflam inh: -71*; HT1080 IDH1KD tx: inconclusive; DT40 TDP1 no CPT: inconclusive; ALOX12 inh: inconclusive

What do the screens show for `COc1cccc(-n2c(=S)[nH]c3ccccc3c2=O)c1`?
HT1080NT lethal: -6%; TDP1 cell CPT: -1%; IL-1B inflam inh: 4; HT1080 IDH1KD tx: -2%; DT40 TDP1 no CPT: inconclusive; ALOX12 inh: 3%

What do the screens show for `CC(=O)c1ccc(OC(=O)N(C)c2ccccc2)cc1`?
HT1080NT lethal: 12%; TDP1 cell CPT: -17%; IL-1B inflam inh: -7; HT1080 IDH1KD tx: 12%; DT40 TDP1 no CPT: -22%; ALOX12 inh: -5%

How did CC(C)Oc1ccc(CNC(=O)C2CCCN(S(=O)(=O)c3ccc4c(ccn4C)c3)C2)cc1 (configuration not stated) do in these assays?
TDP1 cell CPT: 21µM*; DT40 TDP1 no CPT: 21µM*; ALOX12 inh: -20%

Results for CNC(=O)Oc1cc2c(cc1C(C)(C)C)CCC2 ?
HT1080NT lethal: -21%; TDP1 cell CPT: 16µM*; IL-1B inflam inh: -2; HT1080 IDH1KD tx: -23%; DT40 TDP1 no CPT: 16µM*; ALOX12 inh: 7%

Results for CC(C)(C)CN1CCC2(CN[S+](=O)([O-])c3cccnc3O2)C1 (configuration not stated) ?
ALOX12 inh: 1%[6.33 µM]

How did COc1ccc(N2CCN(CCc3ccncc3)CC2)cc1 do in these assays?
HT1080NT lethal: 11%; TDP1 cell CPT: 6%; IL-1B inflam inh: -11; HT1080 IDH1KD tx: 13%; DT40 TDP1 no CPT: -5%; ALOX12 inh: -12%

How did CCc1ccc(NC(=O)CN2C(=O)C3(SCC(=O)N3c3ccc(F)c(F)c3)c3ccccc32)cc1 (configuration not stated) do in these assays?
TDP1 cell CPT: 18µM*; DT40 TDP1 no CPT: inconclusive; ALOX12 inh: -11%

How did C#CCN1CCN(c2cccc(C)c2)CC1 do in these assays?
ALOX12 inh: 10%

What do the screens show for `C=CCOC(=O)COc1cc(C)cc2oc(=O)c3c(c12)CCC3`?
HT1080NT lethal: -6%; TDP1 cell CPT: -6%; IL-1B inflam inh: -24; HT1080 IDH1KD tx: -7%; DT40 TDP1 no CPT: -7%; ALOX12 inh: -8%

What do the screens show for `CCn1c(O)c(/C=N/NC(=O)c2ccccc2)c(=O)n(CC)c1=S`?
HT1080NT lethal: 0%; TDP1 cell CPT: inconclusive; IL-1B inflam inh: 138; HT1080 IDH1KD tx: -8%; DT40 TDP1 no CPT: 29µM*; ALOX12 inh: 4%

Results for COC(=O)C1=C(c2ccc(Cl)c(C(F)(F)F)c2)C[C@@H]2CC[C@H]1N2C(=O)N1CCOCC1 ?
HT1080NT lethal: 0%; TDP1 cell CPT: 6.5µM*; IL-1B inflam inh: -1; HT1080 IDH1KD tx: -6%; DT40 TDP1 no CPT: 4.6µM*; ALOX12 inh: -5%

Results for CCCCn1c(=O)c(C(=O)NCc2ccc(Cl)cc2)c(O)c2ccccc21 ?
HT1080NT lethal: 15%; TDP1 cell CPT: -87%; IL-1B inflam inh: 69; HT1080 IDH1KD tx: 5%; DT40 TDP1 no CPT: inconclusive; ALOX12 inh: 0%

What do the screens show for `O=S(=O)(c1ccccc1)N1Cc2ccccc2-n2nncc2C1`?
HT1080NT lethal: 2%; TDP1 cell CPT: inconclusive; IL-1B inflam inh: 3; HT1080 IDH1KD tx: -1%; DT40 TDP1 no CPT: 21µM*; ALOX12 inh: 6%

What do the screens show for `Cc1ccccc1-c1ccc2n(c1=O)C[C@H]1C[C@@H]2CN(C(=O)NC2CCCCC2)C1`?
ALOX12 inh: 100%[176 µM]

What do the screens show for `COc1ccc(CCNC(=O)CCn2c(=O)c3ccccc3n(Cc3ccc(Cl)cc3)c2=O)cc1OC`?
TDP1 cell CPT: 18µM*; DT40 TDP1 no CPT: 6.5µM*; ALOX12 inh: -13%

How did CCOC(=O)C1(CCOc2ccccc2)CCN(Cc2ccc(C)s2)CC1 do in these assays?
HT1080NT lethal: -21%; TDP1 cell CPT: inconclusive; IL-1B inflam inh: -96*; HT1080 IDH1KD tx: inconclusive; DT40 TDP1 no CPT: 7.3µM*; ALOX12 inh: 0%

What do the screens show for `Cc1ccc(-c2nc3c(=O)n(C)c(=O)nc-3n(C)n2)cc1`?
TDP1 cell CPT: 0.63µM*; DT40 TDP1 no CPT: 0.5µM*

How did Cn1nc(C(C)(C)C)cc1C(=O)N1CCCCC1c1cc(C(=O)Nc2ccc(F)c(Cl)c2)no1 (configuration not stated) do in these assays?
HT1080NT lethal: inconclusive; TDP1 cell CPT: 21µM*; IL-1B inflam inh: -64*; HT1080 IDH1KD tx: inconclusive; DT40 TDP1 no CPT: inconclusive; ALOX12 inh: 0%

What do the screens show for `COc1ccc(OCC(=O)N2CCN(C/C=C/c3ccccc3)CC2)cc1`?
HT1080NT lethal: 2%; TDP1 cell CPT: inconclusive; IL-1B inflam inh: -2; HT1080 IDH1KD tx: 0%; DT40 TDP1 no CPT: inconclusive; ALOX12 inh: -6%
